Sampled rows, rich in hits. Any-hit rate of the full collection: about 2.2%.
Cardio protect = protects H9c2 cardiomyocytes from peroxide injury; H2O2 injury protection, ATPLite, 2 h; protection from H2O2 cell death, % at 20 µM; 360,000 compounds, 0.63% hits; AID 588492;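 active = compounds giving at least 50% protection of heart cells from peroxide-induced death in the single-dose screen, raw or plate-pattern-corrected value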;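 also: 0% = DMSO wells with peroxide and 100% = DMSO wells without peroxide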
ABCB6 inh 2 = human ABCB6 transporter inhibition; 360,000 compounds, 0.19% hits; K562-ABCB6 porphyrin accumulation, flow cytometry, 1 h; active compounds read low; fluorescence ratio to DMSO, % at 10 µM; AID 602162; Q9NP58;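 active = fluorescence ratio to DMSO below 75%, the collection mean minus 3 SD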;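 also: signal is porphyrin accumulated inside mitochondria; 100% equals median channel fluorescence of DMSO control wells; lower ratio means ABCB6 inhibition with less porphyrin fluorescence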
MIN6 prolif-1 = inducers of beta-cell replication in MIN6 cells; AID 2380; proliferation, % at 10 µM; MIN6 cells proliferation, ATPlite luminescence, 48 h; cells starved in 0.2% serum; 100% = growth in 10% serum; 330,000 compounds, 0.29% hits;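 active = compounds whose signal lies at least 3.5 SD above the mean of all wells on their plate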;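 also: 0% = DMSO-treated cells in low-serum medium and 100% = 10% serum control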
hiPSC survival = hiPSC single-cell survival enhancement. ATPlite luminescence; 100% = ROCK inhibitor wells, 0% = DMSO. survival enhancement, % at 20 µM. 360,000 compounds, 0.044% hits. AID 602274; in the data active = survival enhancement above about 18%;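 also: cells exposed to compounds for 16 hours before the ATP read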
Myeloid diff 2 = compounds promoting myeloid differentiation; 360,000 compounds, 1% hits; calls only at 10 µM; AID 624256; ER-HoxA9 myeloid progenitors, lysozyme-GFP differentiation, flow cytometry;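 active = normalized GFP-positive differentiation at or above the plate's own cutoff, the solvent-only control mean plus 3 SD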;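 also: cells exposed to compound for four days before flow analysis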
MIN6 prolif-2 = confirmation of inducers of beta-cell replication in MIN6 cells | AID 463095 | proliferation increase, % at 50 µM | MIN6 beta-cell proliferation, ATPlite luminescence, 48 h; cells kept in 0.2% serum; scaled between 0.2% and 10% serum | 920 tested, under 10 active | shares compounds with MIN6 prolif-1;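 active = proliferation increase above 40% at any of the four tested concentrations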
* = called active by the depositor; i = inactive; . = no result given.

SMILES	Cardio protect	ABCB6 inh 2	MIN6 prolif-1	hiPSC survival	Myeloid diff 2	MIN6 prolif-2
O=C(NCCCn1ccnc1)/C(=C\c1cccs1)NC(=O)c1ccccc1	3.9	93.0	6.7*	2.5	i	1.5
CNc1nc(Oc2ccc(=O)n(C)n2)nc(N2CCOCC2)n1	1.4	91.0	10.8*	2.8	i	-1.6
Cc1ccc(C)c(NC2=NS(=O)(=O)c3ccccc32)c1	1.3	97.0	-1.2	-1.6	i	.
CCNC(=S)Nc1ccc(N2CCCCC2)cc1	-7.8	99.0	-2.5	0.5	i	.
COc1ccc2[nH]c3c(c(=O)c2c1)CCCC3	3.1	103.0	.	-0.8	i	.
COc1ccc(-c2[nH]ncc2CN(C)Cc2ccccn2)c(OC)c1	13.1	95.0	-0.2	-1.0	i	.
CCSc1nnc(-c2ccncc2)o1	-1.5	98.0	-1.5	-0.3	i	.
CC1CCN(c2nc(-c3ccccc3O)nc3ccccc23)CC1	-3.7	99.0	-5.1	2.0	i	.
CCOc1cc(-c2nc3n(c(=O)c2C#N)CCS3)ccc1O	-3.4	117.0	-0.6	-0.7	i	.
CCC(C)Nc1nc(N)c([N+](=O)[O-])c(NCc2ccccc2)n1 (configuration not stated)	-3.5	92.0	6.2*	-0.7	i	-6.4
COc1cc(/C=N/NC(=O)c2cncc(Br)c2)cc([N+](=O)[O-])c1O	34.4	98.0	-3.2	1.2	i	.
COc1ccc(-c2cc(-c3ccccc3)c(C#N)c(S(C)(=O)=O)n2)cc1	-15.0	87.0	-6.5	-6.1	.	.
O=C(CSc1n[nH]c(=O)n1-c1ccc2c(c1)OCCO2)Nc1ccccc1	-4.1	88.0	4.9*	-0.5	i	0.1
OCC[C@@H]1C[C@@H](O)[C@H](O)[C@]2(CCCc3ccccc3O2)O1	12.4	102.0	13.7*	0.1	i	-2.0
COc1cccc(NC(=O)c2nc(S(C)(=O)=O)ncc2Cl)c1	-18.0	96.0	-3.6	-0.3	i	.
O=C(Cc1c(Cl)cccc1Cl)Nc1ccc(S(=O)(=O)Nc2ncccn2)cc1	-0.2	92.0	-1.6	1.0	i	.
COc1ccc(CCNC(=O)CNC(=O)c2ccc(Br)o2)cc1OC	-2.2	96.0	12.8*	-0.4	i	2.0
Cc1cccc(NC(=O)C2CCN(C(=O)[C@@H]3Cc4ccccc4CN3)CC2)c1	12.1	99.0	5.2*	0.3	i	-4.5
Cc1cc2oc3cc(NCCC4CCCN4C)ccc3c(=O)c2cc1C (configuration not stated)	-12.1	96.0	-7.9	-3.7	i	.
CCNC(=O)CSc1nc2cc([N+](=O)[O-])ccc2n1-c1cccc(C(F)(F)F)c1	2.5	101.0	0.0	3.7	i	.
C=CCOn1c(=O)c(-c2ccc(F)cc2)[n+]([O-])c2ccccc21	7.1	99.0	10.7*	0.1	i	2.6
O=C(Nn1c(-c2ccc(Br)cc2)nc2ccccc2c1=O)c1cccnc1	-1.8	103.0	0.0	0.8	i	.
C=CCOn1c(C)c(C(C)=O)c2c3no[n+]([O-])c3ccc21	0.8	90.0	7.6*	2.1	i	4.4
CC(=O)Nc1ccc(S(=O)(=O)N2CN(c3ccc(C)cc3)c3nc4ccccc4nc32)cc1	3.6	92.0	-6.5	-0.3	i	.
CCN1CCN(C(c2cccc(OC)c2OC)c2nnnn2Cc2ccco2)CC1 (configuration not stated)	6.9	100.0	2.6	1.6	i	.
SMILES	Cardio protect	ABCB6 inh 2	MIN6 prolif-1	hiPSC survival	Myeloid diff 2	MIN6 prolif-2
Cc1ccc(CNC(=O)C2CCC(CNc3nc(=S)[nH]c4ccccc34)CC2)cc1 (configuration not stated)	-21.6	104.0	-3.2	-0.1	i	.
CCOc1cnn(-c2cc(Oc3ccc(C)cc3)ncn2)c(=O)c1Cl	-2.4	101.0	-4.8	-1.9	i	.
Cc1ccc(S(=O)(=O)N2C[C@@H](C)[C@]3(C2)[C@H](O)[C@H](OC(=O)Nc2cccs2)C[C@H]2C(=O)N(c4ccccc4)C(=O)[C@H]23)cc1	-12.9	96.0	.	-0.6	i	.
COc1ccc(Cn2c(C3CC3)nc3ccc(NC(=O)c4ccco4)cc3c2=O)cc1	10.1	93.0	5.5*	-0.3	i	-4.8
Cc1ccc(-n2c(C)c([N+](=O)[O-])c3ccc(O)cc32)cc1	.	.	7.7*	.	.	-5.9
COc1cccc(C(C(=O)NC2CCCCC2)N(C(=O)c2ccco2)c2ccc(-n3cnnn3)c(C)c2)c1 (configuration not stated)	-12.7	98.0	7.7*	0.7	i	-2.4
O=C(CCNC(=O)N1CC(=O)Nc2ccccc21)Nc1ccc(F)c(Cl)c1	6.4	93.0	4.9*	-0.1	i	-1.9
COC(=O)N/N=C/c1cn(Cc2ccc(F)cc2)c2ccccc12	-2.8	91.0	4.0	-0.1	i	.
COc1ccc(S(=O)(=O)N2CCCN(CC(=O)Nc3ccc4c(c3)OCO4)CC2)cc1	-7.2	96.0	-0.7	3.1	i	.
COc1ccc2c(Cl)c(C(=O)N/N=C/c3cccnc3)sc2c1	-10.9	98.0	15.2*	-0.4	i	-1.9
Nc1ncnc(N2CCc3ccccc32)c1[N+](=O)[O-]	-6.2	95.0	19.5*	-0.5	i	8.8
Cc1cc(C)n(CC(=O)NCc2ccccc2)c(=O)c1C#N	2.2	101.0	6.0*	-0.5	i	-0.4
CCCCN1C(=O)/C(=C/C=C2\SCCN2C)SC1=S	-18.7	117.0	6.4	2.3	i	.
COc1ccccc1OCC(=O)Nc1ccc2c(c1)n(C)c(=O)n2C	5.1	101.0	-0.6	-0.6	i	.
COC(=O)c1ccc(Cn2nnc3c(=O)[nH]c(C4CCCN(S(=O)(=O)c5ccc(C)cc5)C4)nc32)cc1 (configuration not stated)	30.8	102.0	10.8*	-0.2	i	-2.2
N#Cc1nc(-c2ccco2)oc1NCc1ccccc1Cl	-2.6	93.0	4.6*	-0.3	i	3.0
Oc1ccccc1-c1nc(N2CCCC2)c2ccccc2n1	1.2	95.0	7.0*	1.4	i	5.5
CCOC(=O)C1=C(C)Nc2ccccc2N=C1N	6.9	102.0	1.0	1.6	i	.
O=C(c1ccccc1)N1CCCC(c2ccc(Cl)cc2)=N1	-5.3	104.0	5.4*	5.6	i	-6.5
CCCCn1c(SCC(=O)Nc2sc3c(c2C(N)=O)CCC3)nnc1-c1ccccc1	-10.0	97.0	8.3*	1.2	i	-6.2
Fc1ccccc1N1CCN(c2ncnc3nc[nH]c23)CC1	-1.9	100.0	11.3*	-0.6	i	0.4
CCOc1ccc(C(=O)Nc2ccc3c(c2)OCO3)cc1OCC	10.6	93.0	5.5*	2.4	i	2.9
O=C(C1CCC1)N1CCc2cc(S(=O)(=O)NCC3COc4ccccc4O3)ccc21 (configuration not stated)	-28.1	148.0	-1.8	2.4	i	.
COC(=O)c1sccc1NC(=O)c1c(Cl)cnn1C	9.6	103.0	9.0*	0.6	i	0.9
COc1ccc(OC)c(C(=O)CSc2nccc(-c3ccc(Br)cc3)n2)c1	-6.8	103.0	5.6*	-1.2	i	-3.1
